Assay results taken from PubChem BioAssay (NCATS).
Inconclusive results are not listed. Activity calls are given as the source filed them. Calls follow the shape of the dose curve; as a rule, active = well fitted inhibition curve with a large enough effect; inconclusive = small, poorly fitted or top-dose-only effect; inactive = flat fitted curve, though single readings scatter.

Legend:
Test in all cases: qHTS profiling for inhibitors of Plasmodium falciparum proliferation (AID 504749); also: nearly all actives have a fitted effect of over 60% in size
Settings in all cases: P. falciparum in erythrocytes, SYBR Green DNA, 72 h; series mostly up to 28.7 µM
AA1029 = tested on: AA1029
Outline: (§1)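 Quantitative HTS: compounds pinned into medium, infected erythrocytes added (0.3% parasitemia, 2.5% hematocrit), 72 h culture at 37 C under 5% CO2. Saponin/Triton lysis with SYBR Green I, overnight RT, then fluorescence read.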

AS120 = tested on: AS120
Outline: as §1

ATS189 = tested on: ATS189
Outline: as §1

ATS95 = tested on: ATS95
Outline: as §1

C2A = tested on: C2A
Outline: as §1

CP185 = tested on: CP185
Outline: as §1

CP191 = tested on: CP191
Outline: as §1

CP192 = tested on: CP192
Outline: as §1

CP194 = tested on: CP194
Outline: as §1

CP201 = tested on: CP201
Outline: as §1

Measured: Potency
Potency is read from the fitted curve at half-maximal effect.

Clc1ccccc1Cl
inactive: all assays above

CCCC(C)(COC(N)=O)COC(=O)NC1CC1 (stereo not given)
inactive: all assays above

O=C1CCO1
inactive: all assays above

C=CCN(C1=NCCN1)c1c(Cl)cccc1Cl
inactive: all assays above

CCCCCCCCCC(=O)O[C@H]1CC[C@H]2[C@@H]3CCC4=CC(=O)CC[C@]4(C)[C@H]3CC[C@]12C
inactive: all assays above

COC([CH2][Hg])CNC(=O)c1ccccc1OCC(=O)O (stereo not given)
inactive: all assays above

O=C1CN(O)C(c2ccccc2)=c2cc(Cl)ccc2=N1
inactive: all assays above

CCON=O
inactive: all assays above

S=C(S)N1CCNCC1
inactive: all assays above

CC(=O)O[C@H]1CC[C@H]2[C@@H]3CCC4=CC(=O)CCC4=C3C=C[C@]12C
inactive: all assays above

CCCCCl
inactive: all assays above

COC1=CC=C2[C@H]3Cc4ccc(OC)c5c4[C@@]2(CCN3C)[C@H]1O5
inactive: all assays above

O=C(NC(=O)c1c(F)cccc1F)Nc1ccc(Cl)c(Oc2ncc(C(F)(F)F)cc2Cl)c1
inactive: all assays above

C[C@]12CCC(=O)C[C@@H]1CC[C@@H]1[C@@H]2CC[C@]2(C)[C@@H](O)CC[C@@H]12
inactive: all assays above

CN1c2ccccc2C(NCCCCCCC(=O)O)c2ccc(Cl)cc2S1(=O)=O (stereo not given)
inactive: all assays above

O=[N+]([O-])c1ccc(F)c([N+](=O)[O-])c1
inactive: all assays above

O=C/C=C/c1ccccc1
inactive: all assays above

CC(C)(O)C1C2OC(=O)C1C1(O)CC3OC34C(=O)OC2C14C (stereo not given)
inactive: all assays above

O=S(=O)(O)c1cc(O)ccc1O
inactive: all assays above

S=C=S
inactive: all assays above

O=C(CCl)c1ccc(Oc2ccc(C(=O)CCl)cc2)cc1
inactive: all assays above

NCC(O)c1cccc(O)c1 (stereo not given)
inactive: all assays above

O=CC=O
inactive: all assays above

C=CCN1CC[C@]23c4c5ccc(O)c4O[C@H]2[C@@H](O)C=C[C@H]3[C@H]1C5
inactive: all assays above

CCC(C)(S(=O)(=O)CC)S(=O)(=O)CC
inactive: all assays above

CC(C)CCON=O
inactive: all assays above

FC(F)OC(F)(F)C(F)Cl (stereo not given)
inactive: all assays above

N#CN
inactive: all assays above

C=CCN1CCC23c4c5ccc(O)c4O[C@H]2C(=O)CC[C@@]3(O)C1C5 (stereo not given in full)
inactive: all assays above

CN1[C@@H]2CC[C@H]1CC(OC1c3ccccc3CCc3ccccc31)C2 (stereo not given in full)
active: AA1029 3.55 µM | AS120 3.55 µM | CP191 2.51 µM
inactive: CP192 | CP201

CCOc1ccc2c3c1O[C@H]1[C@@H](O)C=C[C@H]4[C@@H](C2)N(C)CC[C@@]341
not listed: CP194
inactive: all other assays above

Oc1cc(Cl)c(Cl)cc1Cl
inactive: all assays above

N#CC(C#N)=Cc1cc(O)c(O)c(O)c1
active: AA1029 12.6 µM | AS120 8.91 µM | C2A 10 µM | CP185 8.91 µM | CP192 13.5 µM | CP194 15.1 µM

CCC1(c2ccccc2)C(=O)NC(=O)NC1=O
not listed: AS120 | CP192
inactive: all other assays above

CCC1(C)CC(=O)NC(=O)C1
not listed: ATS95
inactive: all other assays above

COCC(C)N(C(=O)CCl)c1c(C)csc1C (stereo not given)
inactive: all assays above

Cc1sc2ccccc2c1CC1=NCCN1
not listed: CP191
inactive: all other assays above

Clc1ccc(Cl)cc1
inactive: all assays above

C[C@@H](Cc1ccccc1)NCCC(c1ccccc1)c1ccccc1
inactive: ATS189 | C2A | CP192 | CP201

CCOC(=O)c1ccccc1C(=O)OCC
inactive: all assays above

CC(=O)OO
inactive: all assays above

O=C(CS(=O)C(c1ccccc1)c1ccccc1)NO (stereo not given)
inactive: all assays above

CNC1(c2ccccc2Cl)CCCCC1=O (stereo not given)
not listed: ATS95 | CP191 | CP194
inactive: all other assays above

CN1C2CCC1CC(OC(c1ccccc1)c1ccc(Cl)cc1)C2 (stereo not given)
active: AA1029 11.2 µM | AS120 11.2 µM | ATS189 10 µM | ATS95 8.91 µM | C2A 11.2 µM | CP185 12.6 µM | CP191 4.47 µM | CP194 10.7 µM

C[C@H]1CCC[C@H](O)CCCCCc2cc(O)cc(O)c2C(=O)O1
inactive: ATS189 | ATS95 | C2A | CP185 | CP192 | CP201

C[C@H]1CC[C@@H]2[C@@H](C)[C@H]3[C@H](C[C@H]4[C@@H]5CC=C6CC(O[C@@H]7O[C@H](CO)[C@H](O)[C@H](O[C@@H]8O[C@H](CO)[C@@H](O)[C@H](O)[C@H]8O)[C@H]7O[C@H]7O[C@@H](C)[C@H](O)[C@@H](O)[C@H]7O)CC[C@]6(C)[C@H]5CC[C@]34C)N2C1 (stereo not given in full)
inactive: all assays above

CC(=O)OC1CN2CCC1CC2 (stereo not given)
inactive: all assays above

CCCC(=O)OC(C(Cl)(Cl)Cl)P(=O)(OC)OC (stereo not given)
not listed: ATS95
inactive: all other assays above

O=C1C2CC=CCC2C(=O)N1SC(Cl)(Cl)Cl (stereo not given)
inactive: all assays above
